Assay results reported in PubChem BioAssay (NCI).
Several values for one entry are separate records, joined by “and”; a condition that tells them apart may be missing. Equal entries are not always repeated. About 83,000 compounds went through this panel and 20% of them were active in at least one assay; those are over-represented in the sample as a whole.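 Cell lines were cultured in 96-well plates, exposed to a single compound concentration, and assessed for percent growth 48 hours later.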 Some structures have more than one record in an assay (separate samples or runs), and their calls can disagree. Activity calls are given as the source filed them. How the source made its calls: active means growth percent below 10; inactive means the rest.

Test system: HL-60(TB) leukemia
Assay: NCI-60 one-dose screen, 48 h (100 = growth as untreated, 0 = no growth, -100 = all killed)
Settings: 10 µM unless noted

Row | Compound | growth
1 | Cc1cc(C)c2c(c1)N(C)c1ncnc(-n3cnc4cc(C)ccc43)c1CC2C (stereo not given) | 11.1% (inactive)
2 | Nc1nc(N)c2cc(Sc3ccc(Cl)cc3)ccc2n1 | 27.5% (inactive)
3 | Cc1ccc(NCCN2CCCCC2)c2c(=O)c3ccccc3sc12 | 1.52% (active)
4 | COC(=O)C1(O)NC(=C(C#N)C#N)C(C#N)=C1C(=O)c1ccc(OC)c(OC)c1 (stereo not given) | 79% (inactive)
5 | COc1ccc(NC(=O)CSc2nc(C)c(C(C)=O)n2-c2ccc(Cl)cc2)cc1 | 103% (inactive)
6 | Nc1c(C(=O)Nc2ccccn2)sc2nc3c(cc12)CCCCCC3 | -22.2% (active)
7 | COC(=O)[C@]12CCC(C)(C)C[C@H]1C1=CC[C@@H]3[C@@]4(C)C/C(=C/c5cccnc5)C(=O)C(C)(C)[C@@H]4CC[C@@]3(C)[C@]1(C)CC2 | -13.5% [100 µM] (active)
8 | COc1ccc(-c2ccc(-c3ccc(C(=N)N)c(F)c3)s2)cc1 | -79.4% (active)
9 | C#CC[C@@H]1C[C@]2(C)[C@H]3CC=C4[C@H]5CC(C)(C)CC[C@]5(C(=O)NCCCCN)CC[C@@]4(C)[C@]3(C)CC[C@H]2C(C)(C)[C@H]1OC(C)=O | -46.5% (active)
10 | Cc1ccc(Nc2nc(N)c3ccccc3n2)cc1Cl | 78.2% (inactive)
11 | CN(C)CCOC1(Cc2ccc(Cl)cc2Cl)CCC(C(C)(C)C)CC1 (stereo not given) | 43.9% (inactive) and 9.21% (active)
12 | CCCCCCCCCCCCCCCCCCOc1ccccc1N | 2.15% (active)
13 | O=C(Nc1ccc(OS(=O)(=O)c2ccccc2)cc1)C12CC3CC(CC(C3)C1)C2 | 37.3% (inactive)
14 | CCN(CC)c1ccc2c(c1)Oc1nc(N)c(C#N)c(N)c1C2Sc1ccc(SC)cc1 (stereo not given) | -31.7% (active)
15 | O=C(NC(=O)c1ccc(F)c(Cl)c1)NC1CC1 | 88.3% (inactive) and 89% (inactive)
16 | CC(C)=NNc1ccccn1 | 34.6% (inactive)
17 | N=C(N)c1ccc(-c2ccc(-c3ccc(Cl)cc3)s2)nc1 | -39.1% (active)
18 | OC(c1cc(-c2ccc(C(F)(F)F)cc2)nc(C(F)(F)F)c1)C1CCCCN1 (stereo not given) | -47.6% (active) and -72.8% (active) and 36.6% (inactive)
19 | COc1cc(/C=N/NC(=O)c2cnn3c2NC(c2ccccc2)C3)ccc1OC1CCCC1 (stereo not given) | 40.8% (inactive)
20 | c1ccc(CNCCN(CCNCc2ccccn2)Cc2ccc3ccccc3c2)nc1 | -34.5% (active)

Row | Compound | growth
21 | Cn1cc(-c2noc(-c3cn(C)c4ncc(F)cc34)n2)c2ccccc21 | 85.5% (inactive)
22 | O=C(Nc1ccc(C2=NCCCN2)cc1)Nc1ccc(C2=NCCCN2)cc1 | 87.4% (inactive)
23 | N#Cc1ccc(/C=C/C(=O)c2ccccc2)cc1 | -15.6% (active) and 17.7% (inactive)
24 | CCOC(=O)C1CCCN1C(=O)C1(NC(C)=O)CCCC1 (stereo not given) | 98.4% (inactive)
25 | N#C/C(=C\c1ccc(Br)cc1)n1nnc2ccc(F)cc21 | -23.2% (active)
26 | O=C(OCc1ccc2cccc(O)c2n1)N1CCN(C(=O)c2cc3cc(F)ccc3[nH]2)CC1 | -35.8% (active)
27 | C=C1C(=O)O[C@H]2[C@H]1CC/C(COC(=O)c1cccnc1)=C\CC[C@@]1(C)O[C@@H]21 | 2.18% (active)
28 | CC(=O)O[C@@H]1CCN2C(=O)N(C)c3ccccc3[C@@H]2C1 | 101% (inactive)
29 | Cc1cc(O)c(C2=NN(c3ccc(S(N)(=O)=O)cc3)C(c3ccc(Cl)cc3)C2)c(C)c1Cl (stereo not given) | 18.4% (inactive)
30 | CNc1ccc(Cl)cc1S(=O)(=O)c1ccccc1[N+](=O)[O-] | 65.3% (inactive) and 79.9% (inactive)
31 | O=C1Cc2ccccc2C(=O)O1 | 89.1% (inactive)
32 | CC1=C([Se]CC(OC(=O)CC[Se]c2ccccc2)C(=O)NCCCCCC(=O)OCc2ccccc2)C(=O)c2ccccc2C1=O (stereo not given) | 15.5% (inactive)
33 | O=C(/C=C/c1ccc(Cl)s1)c1ccc(Cl)s1 | 119% (inactive) and 111% (inactive)
34 | CC(=O)N(N=Nc1ccccc1)c1cccc2ccccc12 | 116% (inactive)
35 | Cc1ccc(N2CCN(C(=S)c3cccs3)CC2)cc1 | 93.3% (inactive)
36 | CCCCCCCCCCCCCCCCNC(=O)Nc1ccc2ccccc2c1 | 95% (inactive)
37 | COc1cc(/C=C/c2cc(/C=C/c3ccc(O)c(OC)c3)n(-c3c(Cl)cccc3Cl)c(=O)n2)ccc1O | 13.5% (inactive)
38 | Cc1ccc(NCCN(C)CC(C)O)c2c(=O)c3ccc(Cl)cc3sc12 (stereo not given) | 9.65% (active)
39 | COc1ccc2sc3c(NCCCN(C)C)nc4ccccc4c3c(=O)c2c1 | 38.7% (inactive)
40 | COc1ccc(-c2conc2-n2nc(-c3ccccc3)nc2-c2ccccc2)cc1 | 99.3% (inactive)
